Here are results for 29 compounds from PubChem BioAssay (Tox21).

Inconclusive results are not listed. Calls of active or inactive are those of the source. Unless noted, calls come from the whole dose curve; as a rule, active = well fitted curve in the direction sought with a large enough effect in the repeat runs; inconclusive = weak or mixed curves; inactive = no such curve, though single readings can be large; an effect the other way counts as inactive or inconclusive.

Experiment [1] can be described thus: A CellTox Green Cytotoxicity Assay to monitor cytotoxicity in HepG2 cells - 8 hour (AID 1224890). Note: nearly all actives have a fitted effect of over 45% in size. Note: potency is the fitted concentration of half-maximal effect. To be noted: CellTox Green fluorescence; series mostly up to 76.8 µM. A digest of the protocol:
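Nonlytic assay: viable cells exclude the dye, so fluorescence scales with cell death. HepG2 at 600 cells/well, compounds added after 5 h, signal read across 40 h.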

Experiment [2] addresses Androgen receptor (Homo sapiens) (UniProt P10275). In words: qHTS assay to identify small molecule antagonists of the androgen receptor (AR) signaling pathway using the MDA cell line in the presence of 0.5 nM R1881 (AID 1259243). Note: nearly all actives have a fitted effect of over 50% in size. Note: potency is the fitted concentration of half-maximal effect. The following applies: MDA-kb2 MMTV-luciferase, R1881 0.5 nM, 16 h; series mostly up to 92.4 µM. The method in brief:
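We exposed MDA-kb2 cells to compounds under 0.5 nM R1881 stimulation for 16 hr at 37C and quantified MMTV-driven luciferase by luminescence.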
Background: Quantitative high-throughput screening tests each substance at several concentrations.

Experiment [3] addresses Estrogen receptor (Homo sapiens) (UniProt P03372). Nature of the experiment: qHTS assay to identify small molecule antagonists of the estrogen receptor alpha (ER-alpha) signaling pathway using the BG1 cell line in the presence of 0.1 nM 17-beta-estradiol (AID 1259244). Note: nearly all actives have a fitted effect of over 50% in size. Note: potency is the fitted concentration of half-maximal effect. The following applies: VM7Luc4E2 (BG1) ERE-luciferase, antagonist mode, 0.1 nM E2, 22 h; series mostly up to 92.4 µM. The method in brief:
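VM7Luc4E2; 4xERE-luciferase; 0.1 nM E2 final; 22 h co-incubation, 37C; ONE-Glo luminescence after 30 min at room temperature.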

Experiment [4] is described as follows: qHTS assay to identify small molecule HDAC inhibitors (AID 1259364). Note: potency is the fitted concentration of half-maximal effect.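 Note: wild-type HCT-116 cells with endogenous class I/II HDAC activity; nearly all actives have a fitted effect of over 45% in size.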 To be noted: HCT-116 HDAC-Glo I/II luminescence, 2 h; series mostly up to 92.4 µM. The method in brief:
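Relative class I and II HDAC activity is taken from the luminogenic signal in HCT-116 cells, with compound exposure 2 hr and reagent development 30 min at room temperature.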

The nature of experiment [5]: qHTS assay to identify small molecule HDAC inhibitors - cell viability counter screen (AID 1259365). Note: nearly all actives have a fitted effect of over 50% in size. Note: potency is the fitted concentration of half-maximal effect. To be noted: HCT-116 viability, CellTiter-Glo ATP luminescence, 2 h; series mostly up to 92.4 µM. The method in brief:
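CellTiter-Glo luminescence (30 min, room temperature) reported viability after a 2 h compound exposure at 37 C. Cells: wild-type HCT-116, 1,500 per well, seeded the night before.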

Experiment [6] is described as follows: qHTS assay to identify small molecule antagonists of the estrogen receptor alpha (ER-alpha) signaling pathway using the BG1 cell line in the presence of 0.1 nM 17-beta-estradiol - cell viability counter screen (AID 1259241). Note: nearly all actives have a fitted effect of over 40% in size. Note: potency is the fitted concentration of half-maximal effect. The following applies: VM7Luc4E2 (BG1) viability, CellTiter-Fluor protease, 22 h, 0.1 nM estradiol agonist added; series mostly up to 92.4 µM. A digest of the protocol:
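Cytotoxicity counter-screen: live-cell protease activity measured by fluorescence (30 min reagent step) in the same wells. Cells were VM7Luc4E2 with endogenous ER-alpha and ERE-driven luciferase, treated 22 hr at 37C alongside 0.1 nM 17beta-estradiol final.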

A short description of experiment [7]: qHTS assay to identify small molecule antagonists of the sonic hedgehog signaling (Shh) pathway - cell viability counter screen (AID 1259367). Note: nearly all actives have a fitted effect of over 55% in size. Note: potency is the fitted concentration of half-maximal effect. The following applies: NIH/3T3 Gli1-Luc viability, CellTiter-Fluor, 24 h; series mostly up to 92.4 µM. The method in brief: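 Seed 3T3 Gli1-Luc cells at 2,000 per well; incubate 4 hr; add compound in DMSO, then conditioned medium; incubate at 37C with 5% CO2; add CellTiter-Fluor after 23 hr; read fluorescence 1 hr later.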

Experiment [8] can be described thus: qHTS assay to identify small molecule antagonists of the androgen receptor (AR) signaling pathway using the MDA cell line in the presence of 0.5 nM R1881 - cell viability counter screen (AID 1259242). Note: nearly all actives have a fitted effect of over 45% in size. Note: potency is the fitted concentration of half-maximal effect. To be noted: MDA-kb2 viability, CellTiter-Fluor protease fluorescence, 16 h; series mostly up to 92.4 µM. A digest of the protocol:
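R1881 at 0.5 nM final stimulated MDA-kb2 cells during 16 hr compound treatment at 37C. Cytotoxicity read: CellTiter-Fluor fluorescence after 30 min.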

Experiment [9] is described as follows: qHTS assay to identify small molecule agonists of the sonic hedgehog signaling (Shh) pathway - cell viability counter screen (AID 1259366). Note: nearly all actives have a fitted effect of over 50% in size. Note: potency is the fitted concentration of half-maximal effect. The following applies: NIH/3T3 Gli1-Luc viability, CellTiter-Fluor, 24 h; series mostly up to 92.4 µM. The method in brief:
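Cytotoxicity counter screen: CellTiter-Fluor reagent added after 23 h compound exposure, then 1 h at 37C and fluorescence read. Cells were 3T3 Gli1-Luc, seeded 2,000 per well and dosed 4 h post-plating.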

The nature of experiment [10]: qHTS assay to identify small molecule phospholipidosis (PLD) inducers (AID 1259344; active = well fitted curve in the direction sought with a large enough effect; an effect the other way counts as inactive or inconclusive). The following applies: HepG2 phospholipidosis, LipidTOX Red imaging, 24 h; series mostly up to 38.3 µM. A digest of the protocol: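 Quantitative HTS in HepG2: compound plus LipidTOX Red dye for 24 h, paraformaldehyde fixation with Hoechst 33342, widefield high-content imaging; amiodarone as positive and DMSO as negative control.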

Estrogen receptor (Homo sapiens), sequence (P03372 whole entry, looked up): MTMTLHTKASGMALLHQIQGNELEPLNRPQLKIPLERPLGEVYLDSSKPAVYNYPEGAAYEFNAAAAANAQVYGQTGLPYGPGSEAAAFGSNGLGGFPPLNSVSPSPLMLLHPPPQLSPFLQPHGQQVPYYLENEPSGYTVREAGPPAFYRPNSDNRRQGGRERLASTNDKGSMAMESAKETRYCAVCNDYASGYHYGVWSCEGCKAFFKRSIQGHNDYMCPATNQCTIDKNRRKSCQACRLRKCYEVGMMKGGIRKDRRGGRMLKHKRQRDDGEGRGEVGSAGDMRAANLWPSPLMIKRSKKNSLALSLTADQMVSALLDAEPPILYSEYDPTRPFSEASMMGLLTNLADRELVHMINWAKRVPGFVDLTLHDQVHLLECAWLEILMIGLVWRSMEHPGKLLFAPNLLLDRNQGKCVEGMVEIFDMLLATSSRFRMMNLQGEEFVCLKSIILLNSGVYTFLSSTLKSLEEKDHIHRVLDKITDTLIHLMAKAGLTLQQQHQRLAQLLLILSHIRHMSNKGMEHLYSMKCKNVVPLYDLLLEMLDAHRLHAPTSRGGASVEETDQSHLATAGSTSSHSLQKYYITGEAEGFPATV
Androgen receptor (Homo sapiens), sequence (P10275 whole entry, looked up): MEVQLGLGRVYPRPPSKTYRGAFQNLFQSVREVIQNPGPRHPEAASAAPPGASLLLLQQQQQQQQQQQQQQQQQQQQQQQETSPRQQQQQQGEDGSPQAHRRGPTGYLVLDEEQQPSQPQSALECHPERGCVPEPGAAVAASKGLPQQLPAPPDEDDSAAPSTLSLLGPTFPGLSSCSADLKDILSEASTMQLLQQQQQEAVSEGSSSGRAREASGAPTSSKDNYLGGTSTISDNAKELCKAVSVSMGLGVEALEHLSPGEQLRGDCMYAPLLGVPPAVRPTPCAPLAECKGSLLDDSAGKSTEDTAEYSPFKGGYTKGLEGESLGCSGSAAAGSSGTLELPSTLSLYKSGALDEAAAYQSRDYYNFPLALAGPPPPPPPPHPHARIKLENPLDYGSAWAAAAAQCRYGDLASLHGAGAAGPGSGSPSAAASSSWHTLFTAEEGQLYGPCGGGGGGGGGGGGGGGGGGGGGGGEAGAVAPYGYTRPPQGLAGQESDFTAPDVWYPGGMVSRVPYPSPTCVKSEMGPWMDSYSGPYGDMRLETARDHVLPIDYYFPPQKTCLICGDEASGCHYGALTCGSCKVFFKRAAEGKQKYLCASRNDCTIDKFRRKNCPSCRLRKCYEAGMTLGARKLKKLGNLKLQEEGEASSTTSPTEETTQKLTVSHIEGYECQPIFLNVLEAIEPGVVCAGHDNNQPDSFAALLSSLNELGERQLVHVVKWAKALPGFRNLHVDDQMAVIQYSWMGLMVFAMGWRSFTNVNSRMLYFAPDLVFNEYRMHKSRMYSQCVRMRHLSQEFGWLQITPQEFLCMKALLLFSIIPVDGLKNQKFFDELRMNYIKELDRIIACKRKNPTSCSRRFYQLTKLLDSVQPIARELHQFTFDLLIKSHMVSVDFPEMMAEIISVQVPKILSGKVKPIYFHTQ

Consider `O=C(Nc1ccccc1)Nc1ccnc(Cl)c1`, for which the Potency entry in [1] and in experiment [5] was “inactive” each time. Also, the values for the Potency in [2], in experiment [3] and in experiment [4] were 43.3 µM (active), 24.3 µM (active) and 4.33 µM (active), respectively.
For `O=C(CBr)OCc1ccccc1`, the Potency result in experiment [1], in experiment [6], in experiment [4], in [5] and in experiment [7] was “inactive” each time.
Consider `Clc1ccc(C2(Cn3cncn3)CC(Br)CO2)c(Cl)c1` (configuration not stated), for which the Potency result in experiment [1], in experiment [8], in experiment [4] and in experiment [5] was “inactive” throughout. For the same compound, the Potency in experiment [3] was 68.2 µM (active).
Consider `CC(C)(C)c1cc([N+](=O)[O-])cc([N+](=O)[O-])c1O`, for which the Potency in experiment [6] is 13.6 µM (active); in experiment [8], 12.2 µM (active); in experiment [9] it was 21.6 µM (active); in experiment [7], 24.3 µM (active). The Potency result in experiment [5] was “inactive”.
Regarding `CS/C(C)=N/OC(=O)N(C)SN(C)C(=O)O/N=C(\C)SC`, the Potency result in experiment [6], in experiment [2], in experiment [3], in experiment [5] and in experiment [7] was “inactive” throughout. In experiment [9], the Potency was 54.5 µM (active).
Turning to `N#Cc1cc(I)c(O)c(I)c1`, the Potency entry in [1], in experiment [4], in experiment [5] and in experiment [7] was “inactive” throughout. Further, the Potency in experiment [2] is 54.5 µM (active).
Consider `Nc1ccc(N=Nc2ccc(-c3ccc(N=Nc4c(S(=O)(=O)O)cc5cc(S(=O)(=O)O)c(N=Nc6ccccc6)c(O)c5c4N)cc3)cc2)c(N)c1`, for which the Potency result in experiment [1], in [8] and in experiment [3] was “inactive” throughout. In addition, the Potency in experiment [4] was 15.7 µM (active); in experiment [5] it was 17.6 µM (active); in experiment [9], 17.6 µM (active); in [7], 19.7 µM (active).
Take `Sc1ccccc1Cl`: the Potency entry in [6], in [8], in [2], in [4], in [5] and in experiment [9] was “inactive” each time.
For `O=C(N[C@H](c1ccccc1)[C@@H]1CN2CCC1CC2)c1c(Cl)ccc(C(F)(F)F)c1Cl`, the Potency result in [1], in experiment [6] and in experiment [5] was “inactive” each time. In addition, in [7], the Potency is 43.9 µM (active).
With `O=[N+]([O-])c1ccccc1CCl`, the Potency entry in [1], in [8], in experiment [3], in experiment [4], in experiment [5] and in experiment [9] was “inactive” each time. The Potency entry in [7] is “inactive”.
For `CC(=O)c1cc2c(cc1C)C(C)(C)C(C)CC2(C)C` (configuration not stated), the Potency entry in experiment [6], in [8], in [4], in experiment [5], in [9] and in [7] was “inactive” throughout.
Regarding `O=C(O)CC(Cl)C(=O)O` (configuration not stated), the Potency result in [1], in experiment [8], in experiment [4], in experiment [5], in [9] and in experiment [7] was “inactive” throughout.
As to `CO/C=C(/C(=O)OC)c1ccccc1COc1cccc(C(F)(F)F)n1`, the Potency entry in experiment [1], in [4], in experiment [5], in experiment [9] and in [7] was “inactive” each time. Besides, the results for the Potency in experiment [8] and in [3] were 6.85 µM (active) and 2.17 µM (active), respectively.
With `COP(=S)(Oc1cc(Cl)c(Br)cc1Cl)c1ccccc1` (configuration not stated), the Potency result in experiment [6], in [3], in experiment [4], in experiment [5], in experiment [9] and in experiment [7] was “inactive” in each case. Also, the Potency in experiment [2] is 27.3 µM (active).
Regarding `CCC(C)(NC(=O)c1cc(Cl)c(C)c(Cl)c1)C(=O)CCl` (configuration not stated), the Potency result in experiment [1], in [3], in experiment [4] and in experiment [5] was “inactive” each time. The Potency was 43.5 µM (active) in experiment [9] and 21.8 µM (active) in experiment [7].
As to `Clc1cc(C(Cl)(Cl)Cl)cnc1Cl`, the Potency entry in experiment [1], in experiment [6], in experiment [5] and in experiment [9] was “inactive” each time.
With `IC(I)=C(I)I`, the Potency is 38.9 µM (active) in experiment [1]; 61.1 µM (active) in [8]; 15.4 µM (active) in [2]; 27.3 µM (active) in [3]; 7.7 µM (active) in experiment [9]; 17.2 µM (active) in [7]. Moreover, the Potency result in [4] and in experiment [5] was “inactive” in each case.
For the compound `O=C(O)C(F)(F)C(F)(F)C(F)(F)C(F)(F)C(F)(F)C(F)(F)C(F)(F)C(F)(F)C(F)(F)C(F)(F)F`, the Potency entry in experiment [6], in experiment [8], in [4], in [5], in experiment [9] and in experiment [7] was “inactive” each time.
Regarding `C=CC[C@]1(O)CC[C@H]2[C@@H]3CCC4=CC(=O)CCC4=C3C=C[C@@]21C`, the Potency result in [1], in experiment [4] and in experiment [5] was “inactive” throughout. For the same compound, the Potency in experiment [3] is 13.3 µM (active).
`CC1(C)CCC(Cc2ccc(Cl)cc2)C1(O)Cn1cncn1` (configuration not stated): the Potency result in experiment [6], in experiment [4], in experiment [5], in [9] and in experiment [7] was “inactive” throughout. Besides, the Potency in [3] is 61.1 µM (active).
As for `O=[N+]([O-])C(Br)(CO)CO`, the Potency result in experiment [6], in experiment [8], in experiment [2], in experiment [4] and in [5] was “inactive” in each case. For the same compound, the result in experiment [10] was inactive. Also, the Potency is 48.6 µM (active) in experiment [9] and 61.1 µM (active) in experiment [7].
Take `c1cc2ccc3cccc4ccc(c1)c2c34`: the Potency entry in experiment [1], in [8], in [3], in experiment [5], in experiment [9] and in [7] was “inactive” throughout. In addition, in experiment [2], the Potency is 16.1 µM (active). For the same compound, the call in experiment [10] was inactive.
For `Nc1ccc([N+](=O)[O-])cc1[N+](=O)[O-]`, the Potency result in experiment [1], in [8], in [4], in experiment [5] and in experiment [7] was “inactive” throughout.
Take `CC(c1ccc(O)cc1)(c1ccc(O)cc1)c1ccc(O)cc1`: the Potency result in experiment [1], in experiment [8], in experiment [4] and in experiment [5] was “inactive” in each case. The Potency in [9] was 61.1 µM (active).
With `CCOP(=S)(OCC)SCn1nnc2ccccc2c1=O`, the Potency entry in experiment [1], in experiment [8], in experiment [5], in experiment [9] and in [7] was “inactive” throughout. For the same compound, in experiment [3], the Potency is 48.6 µM (active).
As to `O=C(Nc1ccccc1)Nc1cnns1`, the Potency entry in [1], in experiment [8], in experiment [5] and in experiment [7] was “inactive” each time. For the same compound, in [4], the Potency is 30.6 µM (active).
As to `CCCCC(O)(Cn1cncn1)c1ccc(Cl)cc1Cl` (configuration not stated), the Potency in [2] is 54.4 µM (active); in experiment [3], 61.1 µM (active). For the same compound, in experiment [5], the Potency result was “inactive”.
For `CNC(C)Cc1ccccc1OC` (configuration not stated), the Potency entry in experiment [6], in [8], in [3], in experiment [4], in experiment [5] and in experiment [9] was “inactive” throughout. For the same compound, in experiment [10], the result was inactive.
`COC1=CC(=O)O[C@@H](CCc2ccccc2)C1`: the Potency entry in experiment [1], in [8], in experiment [5] and in [7] was “inactive” throughout. For the same compound, the Potency in experiment [2] is 40.1 µM (active).
